This is an account of results in PubChem BioAssay.

Values without a mark were called inactive. The source made the active and inactive calls.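 How the source made its calls: active means inhibition at or above 50% relative to wild type and mutant plate controls; inactive means inhibition below 50%.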

A short description of this assay: loss of swimming-algae plug formation – whole organism, Chlamydomonas reinhardtii, WT vs cilia-less mutant, absorbance, 96-well, primary screen (AID 463189).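 Further: 0% = wild type cc124 cells in DMSO and 100% = ciliumless bld1 mutant cells.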 As to conditions: Chlamydomonas reinhardtii gravitaxis, OD600 absorbance, 2 days; at 10 µM; stronger effect = higher value.
Turning to `CCC1(O)CC2CN(CCc3c([nH]c4ccccc34)[C@@](C(=O)OC)(c3cc4c(cc3OC)N(C)C3[C@]45CCN4CC=C[C@@](CC)([C@@H](OC(C)=O)[C@]3(O)C(=O)OC)[C@H]45)C2)C1` (stereo not given in full), the inhibition is 4.61%. As for `COc1ccc2c(c1)c(CC(=O)O)c(C)n2C(=O)c1ccccc1`, the inhibition was 2.3%. Turning to `CC(=O)N[C@@H](Cc1c[nH]c2ccccc12)C(=O)OCc1cc(C(F)(F)F)cc(C(F)(F)F)c1`, the inhibition was -0.535%. Under `CSc1ccc2c(c1)C(N1CCN(C)CC1)Cc1ccccc1S2` (stereo not given) stands 0.427%.

`OCCN1CCN(CC/C=C2/c3ccccc3Sc3ccc(C(F)(F)F)cc32)CC1`: the inhibition was 15.6%. Under `Cc1cccc(C(=O)NCN2CCN(c3ccccc3C#N)CC2)c1` stands 0.075%. For the compound `CC(C)Cc1ccc([C@H](C)C(=O)O)cc1`, the inhibition is 8.1%. Under `CC1CCN=C(N)S1` (stereo not given) stands 0.783%; under `O=C(c1cc(O)c(O)c([N+](=O)[O-])c1)c1ccccc1F`, -0.57%. With `NC(=O)c1cc[n+](CC2=C(C(=O)O)N3C(=O)[C@@H](NC(=O)[C@@H](c4ccccc4)S(=O)(=O)[O-])[C@H]3SC2)cc1` the figure was -6.94%. Under `CC[C@H](NC(=O)c1c(C)c(-c2ccccc2)nc2ccccc12)c1ccccc1` stands 9.84%; under `O=c1c2ccccc2nc2n1CCc1c-2[nH]c2ccccc12`, 2.73%; under `CCCNC(C)C(=O)Nc1ccccc1C` (stereo not given), 6.52%. On to `Nc1nc2c(nc(Br)n2C2OC3COP(=O)(O)O[C@@H]3C2O)c(=O)[nH]1` (stereo not given in full), for which the inhibition is 2.8%. With `N=c1ccn2c(n1)OC1[C@@H](O)[C@@H](CO)O[C@H]12` (stereo not given in full) the figure was -5.06%; with `NCCCCN=C(N)N`, 5.23%; with `CSc1nc(N)c2ncn([C@@H]3O[C@H](COP(=O)(O)OP(=O)(O)OP(=O)(O)O)[C@H](O)C3O)c2n1` (stereo not given in full), -3.46%. `C[C@@H](NCCc1ccc(O)cc1)[C@@H](O)c1ccc(O)cc1`: the inhibition was 2.54%. With `CC1=C(/C=C/C(C)=C/C=C/C(C)=C\C(=O)O)C(C)(C)CCC1` the figure was -3.51%.

For `O=C1NC(=O)C(c2ccccc2[N+](=O)[O-])=C1Nc1ccc(O)c(Cl)c1`, the inhibition was 1.1%.

As for `O=c1c(-c2ccc(O)cc2)coc2cc(O)ccc12`, the inhibition was -7.57%.

Turning to `CNC1(C)C2CCC(C2)C1(C)C` (stereo not given), the inhibition is 2.45%. Under `CC(C)(C(=O)O)c1ccc(C(O)CCCN2CCC(C(O)(c3ccccc3)c3ccccc3)CC2)cc1` (stereo not given) stands -1.29%. As to `CC#C[C@]1(O)CC[C@H]2[C@@H]3CCC4=CC(=O)CCC4=C3[C@@H](c3ccc(N(C)C)cc3)C[C@@]21C`, the inhibition was 1.39%. On to `N#CC(C#N)=C(N)/C(C#N)=C/c1ccc(O)cc1`, for which the inhibition is 5.33%. Under `CC1=C(C(=O)O)N2C(=O)[C@@H](NC(=O)C(N)c3ccccc3)[C@H]2SC1` (stereo not given in full) stands -0.964%; under `CCCCCC[C@@H]([C@@H](C)O)n1cnc2c(N)ncnc21`, -0.492%; under `Cc1[nH]c(=O)c(C#N)cc1-c1ccncc1`, 8.79%. With `CC(N=C(NC#N)Nc1ccncc1)C(C)(C)C` (stereo not given) the figure was -9.18%; with `C=C/C(C)=C/[C@@]1(C)SC(=O)C(C)=C1O`, 5.01%; with `NCC(O)c1ccc(O)c(O)c1` (stereo not given), -2.37%.

`O=C1C2C=CC=CC2=NC(=S)N1CCN1CCC(=C(c2ccc(F)cc2)c2ccc(F)cc2)CC1` (stereo not given): the inhibition is -0.94%.

As for `COc1cc(C(O)CO)ccc1OS(=O)(=O)O` (stereo not given), the inhibition is -4.77%. As for `CC(C)NCC(O)c1ccc(NS(C)(=O)=O)cc1` (stereo not given), the inhibition was -0.482%. With `CC/C(=C(\c1ccccc1)c1ccc(OCCN(C)C)cc1)c1ccccc1`, the inhibition was 50.3% (active). With `CC(N)(Cc1ccc(O)cc1)C(=O)O` (stereo not given) the figure was 1.6%; with `CCN1CCC[C@H]1CNC(=O)c1cc(S(N)(=O)=O)ccc1OC`, 3.94%. With `O=c1oc(Cl)c(Cl)c2ccccc12` the figure was 3.88%. As for `COC1=C(OC)C(=O)c2ccccc2C1=O`, the inhibition was 159% (active). As to `N[C@H](C(=O)O)[C@H](O)C(=O)O`, the inhibition was 0.558%.
